# MCF10A rerep = inducers of DNA re-replication in MCF 10A breast cells | Potency, µM (highest dose often 46.1 µM), without a hit: top-dose activity, positive = re-replication, most hits filed as activators | AID 624296 | 350,000 tested, 2.9% active | MCF 10A DNA re-replication, Hoechst nuclear intensity, 48 h; note: potency is the fitted concentration of half-maximal effect; % of control where 0% means no effect; nearly all actives have a fitted effect of over 50% in size
# Giardia kill = kills Giardia lamblia | Giardia lamblia trophozoite viability | activity change, % at 7.66 µM, hits read low | 340,000 tested, 0.15% active | AID 540267; in the data active = activity change below about -80%; inconclusive = between about -30% and that limit;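 note: parasites exposed to compound for two days anaerobically before the ATP read; % is set by controls: 0 for no effect and ±100 for the full control effect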
#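 Trophozoite viability was measured as ATP-dependent luminescence, read 15-30 min after reagent addition. Before that, parasites at 100 cells/well were exposed to compounds for 48 h, anaerobically, at 37 deg C.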
# uPA generation = blocks generation of uPA at the cell surface | cell surface uPA generation assay, qHTS | Potency, µM (series often up to 38.3 µM), without a hit: top-dose activity change, negative = inhibition, hits mostly inhibitors | 330,000 tested, 0.31% active | AID 540303; active = well fitted inhibition curve with a large enough effect; inconclusive = small, poorly fitted or top-dose-only effect; inactive = no such curve, though single readings can be large or run the other way; tested in mouse RAW 264.7 cells; note: potency is the fitted concentration of half-maximal effect; % is set by controls: 0 for no effect and ±100 for the full control effect; nearly all actives have a fitted effect of over 55% in size
# SW480 rereplic = inducers of DNA re-replication in SW480 colon cancer cells. SW480 DNA re-replication, Hoechst DNA content imaging, 48 h. Potency, µM (titrated, usually from 46.1 µM), without a hit: at the highest dose re-replication activation, usual class: activators. 340,000 tested, 1.8% active; note: potency is the fitted concentration of half-maximal effect; % of control where 0% means no effect; nearly all actives have a fitted effect of over 55% in size
#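 SW480 cells exposed to compounds for 48 hr at 37 C, 5% CO2, then Hoechst-stained 40 min. Nuclear DNA content imaged by fluorescence scanning (405 nm excitation, 500-530 nm emission); re-replication scored as increased high-intensity nuclei.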
# Numbers without * were called inactive; u = inconclusive; x = no result given; [ ] = dose if it differs, or a comment. This is a sample that favours compounds with a hit; in the whole collection about 4.3% have one here. Unless noted, calls come from the whole dose curve; as a rule, active = well fitted activation curve with a large enough effect; inconclusive = small, poorly fitted or top-dose-only effect; inactive = no such curve, though single readings can be large or run the other way.
SMILES,MCF10A rerep,Giardia kill,uPA generation,SW480 rereplic
COc1ccccc1-n1cnc(N)c1C(=O)c1ccccc1,u,-7,-8%,15µM*
Cc1ccc(C(C[N+](=O)[O-])c2c(N)n(C)c(=O)n(C)c2=O)cc1 (stereo unspecified),23µM*,-14,10µM*,1%
CC[N+](CC)(CCNC(=O)C(=O)NCC[N+](CC)(CC)Cc1ccccc1Cl)Cc1ccccc1Cl,0%,x,x,-7%
O=C(Nc1ccccc1N1CCCCC1)c1ccc(OC(F)F)cc1,13µM*,-17,-3%,26%
COCC(C)N=C1NN=C(c2ccc(NC(C)=O)cc2)CS1 (stereo unspecified),5.8µM*,5,-1%,u
Clc1ccc(Cn2c(/C=C/c3ccco3)nc3ccccc32)cc1,21µM*,-4,-14%,16%
C=CCCn1c(Cl)c(C#N)sc1=O,x,57,x,x
Oc1ccccc1C=NNC(=S)NN=Cc1ccccc1O,18µM*,-2,-9%,3.7µM*
Cc1c(N2C(=O)/C(=C\c3ccccc3O)SC2=S)c(=O)n(-c2ccccc2)n1C,u,26,8%,18µM*
Cc1ccc(OCCN2CCN(C(=O)CCC(=O)Nc3nnc(CC(C)C)s3)CC2)cc1,u,9,-4%,-1%
CCN1C(=O)c2cccc3c(S(=O)(=O)NCc4cccnc4)ccc1c23,-4%,-13,-9%,5%
Cc1ccc2cc(CN(Cc3ccco3)C(=O)c3cccs3)c(=O)[nH]c2c1,2.6µM*,2,-14%,15µM*
COc1ccc(C(=O)Nc2cccc(C(=O)Nc3cc(C)ccn3)c2)cc1,1%,-17,4%,12%
CCOC(=O)c1c(NC(=O)C2CCCCC2)sc2c1CCN(C(C)C)C2,u,-7,u,u
Clc1nc(-c2cccnc2)nc2scc(-c3ccccc3)c12,16µM*,1,u,12µM*
CC(=O)N1CCN(C(=O)C(Cc2ccccc2)NC(=O)c2ccccc2)CC1 (stereo unspecified),8%,-9,-3%,-7%
COc1cc2c(C)nc3c(c(C)nn3-c3ccccc3)c2cc1OC,4%,9,14%,-2%
CS(=O)(=O)N(CC(=O)NCc1ccccc1Cl)C1CCCCC1,-10%,-7,5%,21µM*
COc1ccc(CN(C(=O)c2snc(C(N)=O)c2N)C(C(=O)NC2CCCC2)c2ccco2)cc1 (stereo unspecified),3%,3,3%,-4%
Cc1cccc(N2CCN(Cc3ccoc3)CC2)c1C,21µM*,12,-8%,u
COc1ccc(C2=NN(c3nc(-c4ccc(CNC(C)=O)cc4)cs3)C(c3ccco3)C2)cc1 (stereo unspecified),2.6µM*,-2,2%,u
CCC/C=N/NC(=O)c1[nH]c2c([N+](=O)[O-])cccc2c1C,6.5µM*,4,0%,18µM*
COc1ccc(C2=NOC(C(=O)NCc3ccc(F)cc3)C2)cc1OC (stereo unspecified),1.6µM*,20,u,2.1µM*
O=C(/C=C/c1ccccc1)c1ccc2c3c(cccc13)CC2,18µM*,-1,-7%,9%
Cc1cc(O)cc2c(=O)c3ccccc3sc12,18µM*,-4,1%,u
SMILES,MCF10A rerep,Giardia kill,uPA generation,SW480 rereplic
O=C(Nc1ccc([N+](=O)[O-])cc1)Nc1ccon1,5.8µM*,18,-15%,u
Cn1c(=O)[nH]c(=O)c2c1nc(N1CCCC1)n2CCCSc1nc2ccccc2o1,12%,-6,-3%,-6%
CCOC(=O)C(CCc1ccccc1)NC1CCc2ccccc2N(CC(=O)O)C1=O (stereo unspecified),30µM*,x,x,27µM*
CCCc1nc2sc(C(=O)OCC)c(N)c2c2c1COC(C)(C)C2,3.3µM*,0,4%,23%
CN(CCCN1c2ccccc2CCc2ccccc21)CC(=O)c1ccc(Cl)cc1,33µM*,x,x,u
Cn1cnc([N+](=O)[O-])c1Oc1ccc2ccccc2c1,4.1µM*,-14,-19%,6.5µM*
Cc1cc(C)c2c(c1)CC(C)(C)CC2=O,1%,19,4%,-5%
CCCCC(=O)NC(Nc1sc2c(c1C(N)=O)CCCC2)(C(=O)OCC)C(F)(F)F (stereo unspecified),-9%,3,3%,2.9µM*
CC(C)(CO)[C@@H](O)C(=O)NCCC(=O)O,-3%,11,6%,1%
O=C(c1ccc(F)cc1)C1CCN(Cc2ccc(F)cc2)CC1,5%,-9,3%,0%
COc1ccc(C(=O)/C(C#N)=N/Nc2ccc([N+](=O)[O-])cc2)cc1,u,u,1µM*,u
Cc1ccc(/C=C2/NC(=O)N(Cc3ccc(Br)cc3)C2=O)o1,16µM*,-21,1%,u
Cn1c(SCc2ccccc2)nc(N)c(N=O)c1=O,u,8,3.5µM*,u
CC(C)CSc1nc(N)nc2c1ncn2C1OC(CO)C(O)C1O (stereo unspecified),-8%,-5,2%,u
CNC(=O)C(=O)NCCN1CCN(C(=O)c2ccc([N+](=O)[O-])cc2)CC1,3%,1,-4%,-9%
CCCCc1ccc(NC(=O)CSCc2cc(=O)[nH][nH]2)cc1,13µM*,-11,x,-3%
CO/N=C(/C(=O)N[C@@H]1C(=O)N2C(C(=O)O)=C(CSC(=O)c3ccco3)CSC12)c1csc(N)n1 (stereo partly specified),5%,x,x,0%
CCOc1ccc(NC(=O)c2ccccn2)cc1,21%,-93*,1.6µM*,-2%
O=C(NC(=S)N1CCCCC1)C12CC3CC(CC(C3)C1)C2,1%,5,7%,0%
CN(C(=O)c1cc2c(s1)-c1ccccc1S(=O)(=O)C2)c1ccccc1,-2%,14,2%,u
O=C(NCC(c1cccs1)N1CCOCC1)c1cc(S(=O)(=O)N2CCOCC2)c(Cl)cc1Cl (stereo unspecified),4%,14,-4%,u
C=CCN(CC=C)CC(=O)Nn1c(C)ccc1C,9%,-1,3%,-1%
Cc1ccccc1-c1cc(C(=O)Nc2sc(C)c(C)c2C(N)=O)c2ccccc2n1,-6%,24,7%,0%

# Compound activity as filed in PubChem BioAssay.
